Experimental data: PubChem BioAssay AID1159580 (chemical genetic matrix, 2015)
Hit rate of the full screen: of about 5,500 compounds, about 2,000 (36%) were called active. Inconclusive results (about 18%) are left out. Rule as the data show it: active = normalized growth mostly below about 0.91 (no sharp cut-off); inconclusive = no clear call, values can overlap the other calls; inactive = mostly above about 0.92. The list shows a part of the results.

Assay: chemical genetic growth profiling, strain panel (AID 1159580);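 also: tested at 20 µM; growth read once vehicle control cultures reached saturation at 30 °C; 1 = growth at the plate median or of vehicle wells; lower values mean less growth of the strain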
Settings: S. cerevisiae deletion strains, growth OD
[1] = locus YDL101C, strain DUN1, hits give low values
[2] = locus YHR030C, strain SLT2, hits give low values

Measured: normalized growth

OC(CN1CCN(c2nc3ccc(Cl)cc3s2)CC1)Cn1ccc2ccccc21 (stereo not given)
inactive: locus YAR019C, strain CDC15, hits give low values 1 | locus YBL105C, strain PKC1, hits give low values 0.99 | locus YBR135W, strain CKS1, hits give low values 0.991 | locus YBR136W, strain MEC1, hits give low values 0.996 | locus YBR160W, strain CDC28, hits give low values 0.985 | locus YDL017W, strain CDC7, hits give low values 0.996 | locus YDL028C, strain MPS1, hits give low values 0.99 | [1] 0.989 | locus YDL108W, strain KIN28, hits give low values 0.986 | locus YDL132W, strain cdc53, hits give low values 1 | locus YDL214C, strain PRR2, hits give low values 0.92 | locus YDR052C, strain DBF4, hits give low values 1 | locus YDR054C, strain cdc34, hits give low values 0.996 | locus YDR226W, strain ADK1, hits give low values 0.99 | locus YDR477W, strain SNF1, hits give low values 0.935 | locus YER123W, strain YCK3, hits give low values 0.903 | locus YER133W, strain GLC7, hits give low values 0.93 | locus YFL009W, strain cdc4, hits give low values 0.993 | locus YFL029C, strain CAK1, hits give low values 0.989 | locus YFR003C, strain YPI1, hits give low values 0.992 | locus YFR019W, strain FAB1, hits give low values 0.935 | locus YFR028C, strain CDC14, hits give low values 0.995 | locus YGR040W, strain KSS1, hits give low values 0.934 | locus YGR052W, strain FMP48, hits give low values 1.02 | locus YGR092W, strain DBF2, hits give low values 0.96 | [2] 0.864 | locus YHR079C, strain IRE1, hits give low values 0.955 | locus YHR082C, strain KSP1, hits give low values 1.05 | locus YHR205W, strain SCH9, hits give low values 0.97 | locus YIL147C, strain SLN1, hits give low values 0.999 | locus YJL095W, strain BCK1, hits give low values 0.954 | locus YJL128C, strain PBS2, hits give low values 0.942 | locus YJL157C, strain FAR1, hits give low values 0.924 | locus YJR016C, strain ILV3, hits give low values 0.991 | locus YJR066W, strain TOR1 (second series), hits give low values 0.875 | locus YJR066W, strain TOR1, hits give low values 0.991 | locus YKL048C, strain ELM1, hits give low values 0.981 | locus YKL067W, strain YNK1, hits give low values 0.924 | locus YKL101W, strain HSL1, hits give low values 0.942 | locus YKL193C, strain SDS22, hits give low values 0.994 | locus YKL203C, strain TOR2, hits give low values 0.981 | locus YLR113W, strain HOG1, hits give low values 0.864 | locus YLR133W, strain CKI1, hits give low values 0.942 | locus YLR403W, strain SFP1, hits give low values 0.926 | locus YML070W, strain DAK1, hits give low values 0.927 | locus YMR001C, strain CDC5, hits give low values 0.988 | locus YMR205C, strain PFK2 (second series), hits give low values 0.948 | locus YMR277W, strain FCP1, hits give low values 1 | locus YNL006W, strain LST8, hits give low values 0.985 | locus YNL020C, strain ARK1, hits give low values 0.942 | locus YNL161W, strain CBK1, hits give low values 0.982 | locus YNL183C, strain NPR1, hits give low values 1 | locus YNL207W, strain RIO2, hits give low values 1 | locus YNL222W, strain SSU72, hits give low values 0.999 | locus YNL307C, strain MCK1 (second series), hits give low values 0.935 | locus YOL078W, strain AVO1, hits give low values 0.976 | locus YOL136C, strain PFK27, hits give low values 0.912 | locus YOR061W, strain CKA2, hits give low values 0.952 | locus YOR119C, strain RIO1, hits give low values 1.01 | locus YOR231W, strain MKK1, hits give low values 0.947 | locus YOR329C, strain SCD5, hits give low values 0.986 | locus YPL031C, strain PHO85, hits give low values 0.938 | locus YPL153C, strain RAD53, hits give low values 0.959 | locus YPL204W, strain HRR25, hits give low values 0.895 | locus YPL209C, strain IPL1, hits give low values 0.989 | locus YPL256C, strain CLN2, hits give low values 0.938 | locus YPR025C, strain CCL1, hits give low values 0.99 | locus YPR106W, strain ISR1, hits give low values 0.991 | locus YPR111W, strain DBF20, hits give low values 0.967 | strain NNK1, hits give low values 0.974 | strain TSCII, hits give low values 0.995

OC(CN1CCN(c2nc3ccc(Cl)cc3s2)CC1)CN1CCCN(c2ncc(C(F)(F)F)cc2Cl)CC1 (stereo not given)
active: locus YDL134C, strain PPH21, hits give low values 0.0459 | locus YEL061C, strain CIN8, hits give low values 0.0536 | [2] 0.068 | locus YKL190W, strain CNB1, hits give low values 0.0453 | locus YLR039C, strain RIC1, hits give low values 0.0605 | locus YLR085C, strain ARP6, hits give low values 0.0639 | locus YLR262C, strain YPT6, hits give low values 0.0604 | locus YML094W, strain GIM5, hits give low values 0.0664 | locus YNL298W, strain CLA4 (second series), hits give low values 0.0802 | locus YNR030W, strain Alg12, hits give low values 0.0638 | locus YOL006C, strain TOP1, hits give low values 0.0656 | locus YPL241C, strain CIN2, hits give low values 0.0618 | locus YPR135W, strain CTF4, hits give low values 0.16
inactive: locus YAL013W, strain DEP1, hits give low values 1 | locus YBR229C, strain ROT2, hits give low values 0.943 | locus YCL061C, strain MRC1, hits give low values 0.997 | [1] 1.03 | locus YDR150W, strain NUM1, hits give low values 0.942 | locus YGR078C, strain PAC10, hits give low values 1.02 | locus YHR087W, strain rtc3, hits give low values 0.952 | locus YJL187C, strain SWE1, hits give low values 0.995 | locus YJR043C, strain POL32, hits give low values 1.02 | locus YJR075W, strain HOC1, hits give low values 1.01 | locus YLR058C, strain SHM2 (second series), hits give low values 0.999 | locus YMR219W, strain ESC1, hits give low values 1.01 | locus YMR263W, strain SAP30, hits give low values 1.02 | locus YNL153C, strain GIM3, hits give low values 1 | locus YNL322C, strain KRE1, hits give low values 1.03 | locus YPL055C, strain LGE1, hits give low values 0.985
